Results filed as inconclusive are left out. Active and inactive are the calls of the source. Calls come from the whole dose curve; as a rule, active = well fitted inhibition curve with a large enough effect; inconclusive = small, poorly fitted or top-dose-only effect; inactive = flat fitted curve, though single readings scatter.
% is set by controls: 0 for no effect and ±100 for the full control effect.

For this assay, the target named is Calcium and integrin-binding protein 1 (Homo sapiens) (UniProt Q99828). As to the kind of experiment: Primary qHTS for Identification of Calcium Integrin Binding Protein 1 (CIB1) Competitor (AID 1508620). Note: top concentration of the series differs between compounds. The settings on record: CIB1-GST / FITC-alphaIIb peptide fluorescence polarization; series mostly up to 114 µM; activity change, negative = inhibition: at the top concentration. The method, boiled down: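 Fluorescence polarization competition: GST-tagged CIB1 (1 uM final) preincubated with compound 15 min at room temperature, then FITC-labelled alphaIIb peptide (100 nM final) added. After 15 min at room temperature, polarization read at Ex 480/Em 540.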
Sequence of Calcium and integrin-binding protein 1 (Homo sapiens) (Q99828 whole entry, looked up): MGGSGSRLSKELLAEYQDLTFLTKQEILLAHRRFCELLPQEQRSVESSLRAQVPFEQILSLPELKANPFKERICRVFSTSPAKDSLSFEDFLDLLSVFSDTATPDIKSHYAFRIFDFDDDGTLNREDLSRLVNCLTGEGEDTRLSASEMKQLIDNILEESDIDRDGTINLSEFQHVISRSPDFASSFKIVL
(In general: qHTS replaces the single test concentration by a dilution series.)
As for `CC(C)(C)OC(=O)N1CCN(c2ccc(NCc3occc3-c3ccc(C#N)cc3)cc2)CC1`, the “activity change, negative = inhibition” value is -8.68% (inactive).
With `COc1cccc(C2c3c(ncn(-c4ccc(C#N)cc4)c3=N)Oc3ccc4ccccc4c32)c1` (configuration not stated) the figure was 10.1% (inactive); with `O=C(Nc1ncc(-c2ccccc2)s1)c1ccc(-c2cccc([N+](=O)[O-])c2)o1`, 0.306% (inactive).
As for `N#Cc1cccc(-c2csc(N3CCC(C(N)=O)CC3)n2)c1`, the “activity change, negative = inhibition” value was 1.27% (inactive).
Take `Cc1ccnc(NC(=S)Nc2cccc(C(F)(F)F)c2)c1`: the “activity change, negative = inhibition” value is -5.3% (inactive).
With `O=C1c2ccccc2NC(c2ccccc2O)N1Cc1ccccc1` (configuration not stated) the figure was 0.512% (inactive).
On to `COc1cc(O)c(C(CC(=O)N2CCCC(C)C2)c2ccc(OC)c(OC)c2)c(OC)c1` (configuration not stated), for which the “activity change, negative = inhibition” value is 3% [at 228 µM] (inactive).
With `Cc1cccc(-n2cnc3cc(C(=O)N4CCCCC4)ccc32)c1` the figure was -1.74% (inactive); with `Cc1ccc(N(C)S(=O)(=O)c2ccc3c(c2)CCC(=O)N3)cc1C`, 0.715% (inactive); with `O=C(c1ccccc1O)N(Cc1ccco1)Cc1ccco1`, -6.24% (inactive).
The figure for `Cc1ccc(NS(=O)(=O)c2cc3c(cc2N2CCCC2)NC(=O)CC3)cc1C` is -9.69% (inactive); for `CC(=O)NC(c1cc(Cl)c2cccnc2c1O)C(C)C` (configuration not stated) it is -13% (inactive).
With `Cc1c(C(=O)OCc2ccco2)[nH]c2c1C(=O)CC(c1ccco1)C2` (configuration not stated) the figure was -10.1% (inactive); with `Clc1cccc(CSc2nc3ncc(Br)cc3[nH]2)c1`, 7.18% (inactive); with `O=C1c2ccccc2C(=O)N1c1noc2ccccc12`, 3.67% (inactive).
Regarding `CCOc1ccccc1-c1nnc2n1N=C(c1cccc(OC)c1)CS2`, the “activity change, negative = inhibition” value was -4.08% (inactive).
The figure for `COc1ccc(C2=Nn3c(nnc3-c3ccccc3OC)SC2)cc1O[C@H]1CCOC1` is 1.1% (inactive); for `CCOc1cc2c(cc1OCC)CN(C(=O)c1cc3sccc3n1Cc1ccccc1)CC2` it is 4.43% (inactive).
With `N#Cc1c(-c2ccco2)no[n+]1[O-]` the figure was -3.75% (inactive).
The figure for `O=C(Cn1cc(CNC(=O)C2CCCCC2)nn1)Nc1cc(C(F)(F)F)ccc1Cl` is 2.8% (inactive); for `O=C(NC(c1ccco1)c1cc(Cl)c2cccnc2c1O)c1ccc(F)c(F)c1` (configuration not stated) it is -6.74% (inactive); for `Fc1ccc(-c2nc(-c3ccncc3)nc3ccccc23)cc1F` it is 1.35% (inactive).

For the origin of these results see PubChem BioAssay (NCATS).
